# Source: PubChem BioAssay (Tox21)
# Where “and” joins values, the source holds several entries; their conditions need not be identical. Equal values may be shown once. Inconclusive results are not listed. Where a call stands in place of a potency, no number is given. Some structures have more than one record in an assay (separate samples or runs), and their calls can disagree. Calls of active or inactive are those of the source. Unless noted, the call rests on the fitted dose curve; in most records, active means well fitted curve in the direction sought with a large enough effect in the repeat runs; inconclusive means weak or mixed curves; inactive means no such curve, though single readings can be large; an effect the other way counts as inactive or inconclusive.
# What was measured:
# [1] = qHTS assay to identify small molecule antagonists of the glucocorticoid receptor (GR) signaling pathway - cell viability counter screen (AID 720693); further: nearly all actives have a fitted effect of over 55% in size; further: potency means the concentration at half of the fitted maximal effect
# [2] = qHTS assay for identifying genotoxic compounds that show differential cytotoxicity against isogenic chicken DT40 cell lines with known DNA damage response pathways - Rev3 mutant cell line (AID 743014); further: nearly all actives have a fitted effect of over 55% in size; further: potency means the concentration at half of the fitted maximal effect
# [3] = qHTS assay to identify small molecule antagonists of the androgen receptor (AR) signaling pathway - cell viability counter screen (AID 743033; further: nearly all actives have a fitted effect of over 45% in size; further: potency means the concentration at half of the fitted maximal effect)
# [4] = qHTS assay to identify small molecule antagonists of the androgen receptor (AR) signaling pathway using the MDA cell line - cell viability counter screen (AID 743041; further: nearly all actives have a fitted effect of over 45% in size; further: potency means the concentration at half of the fitted maximal effect)
# Procedure, shortened: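 Viability read by CellTiter-Fluor fluorescence in the same wells as the antagonist screen, added after 15.5 h of a 16 h, 37C exposure. Human breast carcinoma MDA-kb2 AR-luc cells, compounds co-dosed with agonist R1881.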
# [5] = qHTS assay for identifying genotoxic compounds that show differential cytotoxicity against isogenic chicken DT40 cell lines with known DNA damage response pathways - Rad54/Ku70 mutant cell line (AID 743015); further: nearly all actives have a fitted effect of over 60% in size; further: potency means the concentration at half of the fitted maximal effect
# [6] = qHTS assay for identifying genotoxic compounds that show differential cytotoxicity against isogenic chicken DT40 cell lines with known DNA damage response pathways - wild type cell line (AID 743012); further: potency means the concentration at half of the fitted maximal effect; nearly all actives have a fitted effect of over 60% in size
# Procedure, shortened: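 300 wt DT40 cells/well; cpd (DMSO) pintool-transferred after ~0.5 h at 37 C/5% CO2; 40 h incubation; CellTiter-Glo added, 30 min RT; luminescence read.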
# [7] = biological target: Androgen receptor (Homo sapiens) (UniProt P10275); experiment: qHTS assay to identify small molecule antagonists of the androgen receptor (AR) signaling pathway (AID 743035; active means well fitted inhibition curve with a large enough effect in the signal ratio in the repeat runs, not every such curve was filed as active; the % refers to the signal ratio; further: potency means the concentration at half of the fitted maximal effect)
# Chain of Androgen receptor (Homo sapiens) (P10275 whole entry, looked up): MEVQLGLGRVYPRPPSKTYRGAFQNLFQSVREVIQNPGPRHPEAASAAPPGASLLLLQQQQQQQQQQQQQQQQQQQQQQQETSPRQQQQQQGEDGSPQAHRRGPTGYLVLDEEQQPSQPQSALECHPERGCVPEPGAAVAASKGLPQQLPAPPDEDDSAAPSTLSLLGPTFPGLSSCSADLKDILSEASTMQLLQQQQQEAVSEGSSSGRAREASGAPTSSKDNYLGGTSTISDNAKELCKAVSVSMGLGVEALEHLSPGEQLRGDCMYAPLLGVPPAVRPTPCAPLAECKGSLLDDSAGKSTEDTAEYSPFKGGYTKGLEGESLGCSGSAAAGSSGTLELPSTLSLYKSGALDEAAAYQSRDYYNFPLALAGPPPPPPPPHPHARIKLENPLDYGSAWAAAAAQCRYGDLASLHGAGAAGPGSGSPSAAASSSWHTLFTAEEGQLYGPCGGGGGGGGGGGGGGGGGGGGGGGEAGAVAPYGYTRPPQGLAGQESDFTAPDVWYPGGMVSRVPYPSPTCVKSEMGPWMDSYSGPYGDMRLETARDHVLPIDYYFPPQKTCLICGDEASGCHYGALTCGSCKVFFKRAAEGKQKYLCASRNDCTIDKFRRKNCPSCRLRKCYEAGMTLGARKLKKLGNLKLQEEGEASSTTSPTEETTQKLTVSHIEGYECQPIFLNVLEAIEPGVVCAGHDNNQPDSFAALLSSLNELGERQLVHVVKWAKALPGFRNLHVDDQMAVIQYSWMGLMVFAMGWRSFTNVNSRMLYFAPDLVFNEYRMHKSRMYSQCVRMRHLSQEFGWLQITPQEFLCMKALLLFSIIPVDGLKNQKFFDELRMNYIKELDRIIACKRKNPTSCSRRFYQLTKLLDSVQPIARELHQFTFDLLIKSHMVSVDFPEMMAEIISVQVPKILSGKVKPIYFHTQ
# Procedure, shortened: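 In this cell-based reporter screen, compounds were tested in concentration series against R1881-activated HEK293 cells expressing beta-lactamase under UAS control; after 16 h at 37C, FRET substrate was added and fluorescence read 2 h later.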
# [8] = biological target: Androgen receptor (Homo sapiens) (UniProt P10275); experiment: qHTS assay to identify small molecule agonists of the androgen receptor (AR) signaling pathway using the MDA cell line (AID 743040; further: nearly all actives have a fitted effect of over 20% in size); conditions: MDA-kb2 AR-luc cells, MMTV luciferase, 16 h, stronger effect = higher value
# Procedure, shortened: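 Luciferase agonist assay: 16 h compound exposure at 37C without CO2 in MDA-kb2 AR-luc cells, whose MMTV promoter responds to both AR and GR. Luminescence measured after 30 min room-temperature incubation with ONE-Glo.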
# [9] = biological target: Androgen receptor (Homo sapiens) (UniProt P10275); experiment: qHTS assay to identify small molecule antagonists of the androgen receptor (AR) signaling pathway using the MDA cell line (AID 743042; further: nearly all actives have a fitted effect of over 55% in size; further: potency means the concentration at half of the fitted maximal effect)
# Procedure, shortened: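 Antagonist mode: compounds plus R1881 agonist added to MDA-kb2 AR-luc cells, incubated 16 h at 37C. Luciferase reporter luminescence quantified, with multiplexed CellTiter-Fluor readout for cell viability.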
# [10] = biological target: Androgen receptor (Homo sapiens) (UniProt P10275); experiment: qHTS assay to identify small molecule agonists of the androgen receptor (AR) signaling pathway (AID 743036; active means well fitted activation curve with a large enough effect in the signal ratio in the repeat runs, with a control signal flat, not every such curve was filed as active; the % refers to the signal ratio)
# Procedure, shortened: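 Activation was read as beta-lactamase FRET signal from LiveBLAzer B/G substrate, added for 2 h at room temperature. Before that, GeneBLAzer AR-UAS-bla GripTite (HEK293) cells had 16 h compound exposure at 37C.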
structure (smiles),measurement,setting,value
CC(C)=CC1C(C(=O)OCc2cccc(Oc3ccccc3)c2)C1(C)C (centres undefined),Potency,[1],inactive
same,Potency,[2],inactive
same,Potency,[3],inactive
same,Potency,[4],inactive
c1ccc2c(c1)Nc1ccccc1S2,Potency,[1],inactive
same,Potency,[5],40.9 µM (active)
same,Potency,[3],inactive
same,Potency,[4],inactive
CCOP(=S)(OCC)SCSC(C)(C)C,Potency,[1],inactive
same,Potency,[2],inactive
same,Potency,[3],inactive
same,Potency,[4],inactive
N#CCCCCC#N,Potency,[1],inactive
same,Potency,[2],inactive
same,Potency,[5],inactive
same,Potency,[3],inactive
same,Potency,[4],inactive
Oc1ccc(Cl)cc1Cc1ccccc1,Potency,[6],21.1 µM (active) and 6.19 µM (active)
same,Potency,[2],26.6 µM (active) and 54.5 µM (active) and 21.3 µM (active)
same,Potency,[5],29.8 µM (active) and 48.6 µM (active) and 16.5 µM (active)
same,Potency,[3],inactive and 38.9 µM (active) and 39.4 µM (active)
same,Potency,[7],19.5 µM (active)
same,activity change,[8]; at 70.3 µM (top of the series),-0.884% (inactive) and -9.7% (inactive)
same,activity change,[8]; at 95 µM (top of the series),-7.19% (inactive)
same,Potency,[4],inactive
same,Potency,[9],inactive and 54.5 µM (active)
Cc1ccc([N+](=O)[O-])cc1,Potency,[1],inactive
same,Potency,[2],inactive
same,Potency,[5],inactive
same,Potency,[3],inactive
same,Potency,[4],inactive
CCCCOCC1CO1 (centres undefined),Potency,[1],inactive
same,Potency,[2],inactive
same,Potency,[3],inactive
same,Potency,[4],inactive
C=CC(=O)OCC(CC)(COC(=O)C=C)COC(=O)C=C,Potency,[1],12.6 µM (active) and 11 µM (active)
same,Potency,[2],1.58 µM (active) and 3.06 µM (active)
same,Potency,[3],7.97 µM (active) and 12.3 µM (active)
same,Potency,[7],4.48 µM (active)
same,activity change,[8]; at 70.3 µM (top of the series),-11.9% (inactive)
same,activity change,[8]; at 95 µM (top of the series),-11.2% (inactive)
same,Potency,[4],62.8 µM (active) and 30.6 µM (active)
same,Potency,[9],8.87 µM (active) and 6.86 µM (active)
CSc1nc(NC(C)C)nc(NC(C)C)n1,Potency,[1],inactive
same,Potency,[3],inactive
same,Potency,[4],inactive
COc1ccc(CO)cc1,Potency,[1],inactive
same,Potency,[2],inactive
same,Potency,[5],inactive
same,Potency,[3],inactive
same,Potency,[4],inactive
C=CC(Cl)CCl (centres undefined),Potency,[1],inactive
same,Potency,[2],inactive
same,Potency,[3],inactive
same,Potency,[7],inactive
same,Potency,[10],inactive
same,activity change,[8]; at 95 µM (top of the series),-0.5% (inactive) and 0.488% (inactive)
same,Potency,[4],inactive
same,Potency,[9],inactive
